# The entries come from a sample that favours hits as a whole.
# AMA1-RON2 inh: disrupts binding of P. falciparum AMA1 to RON2. AlphaScreen AMA1-biotinylated RON2 peptide binding. Potency, µM (highest dose often 58.2 µM), inactives show at the top dose activity change, negative = inhibition, actives largely listed as inhibitors. 360,000 compounds, 0.2% hits;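 also: potency is read from the fitted curve at half-maximal effect; 0% = vehicle wells and -100% = peptide control; nearly all actives have a fitted effect of over 45% in size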
#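 AMA1 (3D7) with his tag at 25 nM final met compounds first, then biotinylated RON2 peptide at 25 nM; detection used donor plus acceptor beads, 10 µg/mL apiece, read by AlphaScreen after 30 min at room temperature.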
# AmpC inh detg: inhibitors of E. coli AmpC beta-lactamase with detergent. AmpC hydrolysis of nitrocefin, absorbance 480 nm, 0.01% Triton. Potency, µM (highest dose often 114 µM), for the others: at the highest dose activity change, negative = inhibition, usual class: inhibitors. AID 485294. P00811. 370,000 compounds, 0.041% hits;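 also: potency is read from the fitted curve at half-maximal effect; 0% = no-compound wells and -100% = no-enzyme wells; nearly all actives have a fitted effect of over 25% in size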
# Target sequence (P00811 whole entry, looked up): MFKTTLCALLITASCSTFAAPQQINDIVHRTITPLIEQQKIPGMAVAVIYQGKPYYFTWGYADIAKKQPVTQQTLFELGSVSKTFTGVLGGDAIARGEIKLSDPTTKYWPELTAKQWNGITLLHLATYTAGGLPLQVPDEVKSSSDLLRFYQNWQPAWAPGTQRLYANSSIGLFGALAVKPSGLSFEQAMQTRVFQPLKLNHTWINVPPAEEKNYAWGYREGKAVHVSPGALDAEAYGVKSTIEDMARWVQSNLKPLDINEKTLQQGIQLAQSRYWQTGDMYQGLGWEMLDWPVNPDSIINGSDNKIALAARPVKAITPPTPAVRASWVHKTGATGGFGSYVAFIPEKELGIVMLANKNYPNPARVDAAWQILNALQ
#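 AmpC (5.3 nM in the dispensed reagent) in 20 mM phosphate pH 7.0 with 0.01% (detergent screen) or 0.0001% Triton X-100 was preincubated with compounds for 15 min at room temperature. Nitrocefin was then added from an 800 uM solution, and hydrolysis was followed at 480 nm.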
# AmpC inh no detg: blocks E. coli AmpC beta-lactamase in detergent-free assay | AmpC nitrocefin hydrolysis, absorbance 480 nm, 0.0001% Triton | 330,000 compounds, 0.52% hits | Potency, µM (top dose mostly 57.1 µM), without a hit: at the top dose activity change, negative = inhibition, usual class: inhibitors | P00811;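 also: potency is read from the fitted curve at half-maximal effect; plate controls were no compound for no effect and no enzyme for full effect; nearly all actives have a fitted effect of over 20% in size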
#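 20 mM phosphate pH 7.0 + 0.01% (detergent screen) or 0.0001% Triton X-100; 5.3 nM AmpC reagent; cpd preinc 15 min RT; nitrocefin (800 uM stock) to start; A480 q20 s × 4 min; Activity was normalised to no-enzyme and no-compound control wells.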
# Cycloheximide cs: counter-screen for Shiga toxin inhibitors: cycloheximide protein synthesis inhibition. cell reporter, cycloheximide protein synthesis inhibition counterscreen. max response, %. 300,000 compounds, 12% hits; in the data active = max response mostly above about 13%, no sharp cut-off; inactive = mostly below about 14%; also: read at 38.3 µM for the half of the compounds with a filed dose; 0% is about no effect
# SARS PLpro yeast: blocks SARS-CoV papain-like protease in a yeast assay; S. cerevisiae expressing SARS-CoV PLpro, growth rescue; Potency, µM (highest dose often 32.9 µM), without a hit: top-dose activity, positive = growth rescue, hits mostly activators; 330,000 compounds, 0.19% hits; calls by dose curve; also: potency is read from the fitted curve at half-maximal effect; 0% is about no effect; nearly all actives have a fitted effect of over 55% in size
# Shiga inhibitor: inhibitors of Shiga toxin in Vero cells | AID 2315 | inhibition, % at 38.7 µM | 290,000 compounds, 9.2% hits | Vero cells, Shiga toxin protein synthesis inhibition reporter; in the data active = inhibition mostly above about 28%, no sharp cut-off; inactive = mostly below about 43%; also: 0% is about no effect
# * hit, by the source's call; ? = inconclusive; . = no result given; [ ] = remark or other dose. Unless noted, calls follow the shape of the dose curve; as a rule, active = well fitted curve in the direction sought with a large enough effect; inconclusive = small, poorly fitted or top-dose-only effect, or another doubt; inactive = no such curve, though single readings can be large; an effect the other way counts as inactive or inconclusive.
SMILES,AMA1-RON2 inh,AmpC inh detg,AmpC inh no detg,Cycloheximide cs,SARS PLpro yeast,Shiga inhibitor
O=C(OCc1cn([C@@H]2CN(CC3CCCCC3)[C@@H](c3ccc(Cl)cc3)C[C@H]2O)nn1)c1ccccc1,8%,.,.,.,.,.
CCCCOc1ccc(C(=O)NCC(c2ccc(Cl)cc2)N2CCOCC2)cc1 (stereo not drawn),.,11%,.,.,.,.
O=C(O)c1ccc(-n2cc(C(=O)c3ccccc3O)cn2)cc1,-6%,-3%,-11%,29*,1%,30
Cc1oc(-c2ccc(C(=O)NC(C)c3ccccc3)cc2)nc1CS(=O)(=O)c1ccccc1 (stereo not drawn),.,17%,.,.,.,.
Cc1ccc(NC(=O)CN2C(=O)CCS(=O)(=O)c3ccccc32)cc1Cl,-4%,-2%,55%,-3,-7%,-8
CCOC(=O)Cn1cnc(C)c1,9%,.,.,.,.,.
Cn1nnnc1SCc1csc(Nc2ccccc2)n1,-5%,-4%,-34%,28*,4%,123*
Cc1ccccc1NC(=O)c1cc2ccccc2o1,6%,?,-13%,37*,0%,.
CS(=O)(=O)Nc1ccc(C(=O)NCc2ccc3c(c2)OCO3)cc1,-3%,0%,-17%,-6,0%,-10
CC(=O)c1cccc(NC(=O)C2C3C=CC(C3=C(c3ccccc3)c3ccccc3)C2C(=O)O)c1 (stereo not drawn),-3%,?,-26%,11*,-1%,47
CCCC(=O)N1CCN(c2nc3ccc(CC)cc3s2)CC1,1%,?,46%,36*,-2%,134*
COC(=O)Nc1ccc(S(=O)(=O)Nc2ccc(C)cc2)cc1,.,?,-26%,-4,1%,-7
COC(=O)Nc1nc(C)c(C(=O)c2ccccc2)s1,10%,-10%,0%,-4,10%,-8
COc1cccc(N2CCN(C(c3ccccn3)c3nnnn3C(C)(C)C)CC2)c1 (stereo not drawn),0%,-6%,28%,-3,-2%,-3
COc1ccc(-c2csc(NC(=O)CN3C(=O)CCC3=O)n2)cc1,-2%,-5%,-17%,6,2%,17
CC(=O)c1sc(NC(=O)COc2ccc(Cl)cc2C)nc1C,-21%,6%,-21%,28*,0%,44
S=C(Nc1ccccc1)Nc1ccc(Cl)cn1,27%,-9%,-5%,25*,4%,57
Cn1cccc1C(=O)C(=O)Nc1ccc(Cl)cc1,-1%,-1%,-14%,52*,-4%,81*
O=C(NC(=S)Nc1nc2ccccc2s1)c1ccco1,51%,-13%,-21%,35*,-6%,30*
N#Cc1cc(-c2ccccc2)oc1/N=C/c1ccccc1O,-7%,-7%,-14%,29*,-13%,18
O=C(N/N=C/c1cccs1)c1cccc(S(=O)(=O)Nc2ccc(Cl)cc2)c1,1%,-12%,14µM*,2,0%,-3
Nc1nc(SCC(=O)NCc2ccccc2)n[nH]1,11%,?,-20%,-2,-4%,-9
Cc1c(-c2nc(-c3ccc(C(F)(F)F)cc3)no2)n(C)oc1=O,-3%,-1%,-30%,70*,0%,129*
O=C(Nc1ccc([N+](=O)[O-])cc1)c1cc(-c2ccccn2)nc2c(Cl)cccc12,6%,-1%,-19%,-2,-1%,-5
Cc1ccccc1S(=O)(=O)c1c(C)cc(C)n(C(C)C)c1=O,0%,-2%,-2%,-4,4%,13
SMILES,AMA1-RON2 inh,AmpC inh detg,AmpC inh no detg,Cycloheximide cs,SARS PLpro yeast,Shiga inhibitor
Nc1c(-c2ccccc2Cl)cnn1-c1cccc([N+](=O)[O-])c1,19%,2%,-32%,18,-5%,48
COc1ccc(/C=N/NC(=O)c2ccc(CSc3nc(C)cc(C)n3)cc2)cc1O,17%[2.32 µM],5%,-1%,4,3%,-6
CSCCC(NC(=O)c1ccccc1)C(=O)OCC(=O)N(C)CCC#N (stereo not drawn),-17%,1%,-21%,1,0%,-5
CCN(CC)c1nc2c(-c3cccc(Br)c3)nnn2c2ccccc12,.,4%,.,.,.,.
Brc1c(-c2ccc3c(c2)OCO3)nc2ncccn12,7%,4%,-15%,20*,-2%,33*
Nc1nonc1C(=O)N/N=C/c1ccc(-c2cccc([N+](=O)[O-])c2)o1,5%,?,-18%,-6,1%,-5
COC(=O)c1ccc2[nH]c(C(C)(C)O)c(C)c2c1,-3%,-3%,-12%,23*,-18%,40*
Cn1c2cc(Br)sc2c2cnn(Cc3ccc(F)cc3F)c(=O)c21,.,?,-8%,.,-8%,.
COc1ccc(/C=C/C(=O)N2CCOCC2)cc1OC,-1%,?,-8%,-3,17%,-6
CC1CCCCC1NS(=O)(=O)c1ccc(S(=O)(=O)N2CCN(CCC#N)CC2)cc1 (stereo not drawn),18%,?,45µM*,6,-2%,12
CS/C(N)=N/N=C/c1cc(Br)cc(Br)c1O,31%,11%,-26%,17*,-6%,65*
COc1ccc(-c2nnn(CC(=O)c3ccc4c(c3)OCCO4)n2)cc1OC,-11%,5%,35%,16*,-8%,36
CN(C)/C=N/S(=O)(=O)c1cccn1-c1ncc(C(F)(F)F)cc1Cl,-9%,-1%,1%,-1,1%,0
O=C(c1ccc(-c2ccccc2Cl)o1)N1CCN(c2ccccc2O)CC1,-33%,?,-14%,.,-1%,.
COc1cccc(Nc2nc3ccccc3c(=O)[nH]2)c1,-5%,2%,10µM*,8,2%,23
COc1ccc(Nc2ccc(N3C(=O)CC(C)C3=O)cc2[N+](=O)[O-])cn1 (stereo not drawn),-19%,-3%,-9%,0,3%,20
COc1ccc(NC(=O)c2csnn2)cc1,.,21%,.,.,.,.
Cn1c2c(c(=O)n(C)c1=O)C(C(F)(F)F)(C(F)(F)F)N=C(c1ccc(Cl)cc1)N2,13%,-4%,-9%,6,-26%,-14
Cc1ccc(NC(=O)CNC(=O)c2ccco2)c(Cl)c1,-5%,9%,-7%,25*,0%,47*
N#CCC(=N)N1CCN(c2cccc(Cl)c2)CC1,-4%,-4%,?,1,1%,18
CCOC(=O)c1sc(NC(=O)CSc2ncccn2)nc1C,12%,-12%,2%,21,7%,41*
Cc1nn(-c2ccccc2)c(Cl)c1/C=N/O,-3%,-4%,-9%,-4,-15%,-1
CS(=O)(=O)NNC(=O)c1cc2cc3ccccc3nc2s1,16%,-12%,-27%,22,1%,53*
Cc1cccc(Cc2nnc(CCC(=O)N(C)CCc3ccccc3)o2)c1,3%,2%,133%,48*,-2%,61*
